The record followed here is PubChem BioAssay.

The test system of assay [1] is XIP peptide (Xip251-270) binding. The assay is described as follows: XIP fragment 251-270 binding compounds – biochemical, small-molecule microarray, fluorescence 635/667 nm, 0.1 µg/mL protein, primary screen (AID 1182). As to conditions: fluorescent protein binding, 635 nm, higher = more signal, called active from +8 up or from −8 down.
In a further assay the test system is XIP peptide (Xip251-270). The assay is described as follows: compounds binding XIP fragment 251-270 – biochemical, small-molecule microarray, fluorescence 635/667 nm, 0.5 µg/mL protein, primary screen (AID 1183). Conditions: fluorescence 635 nm, higher = more signal.
The nature of assay [2]: blood-stage malaria parasite viability loss – strain 3D7, DAPI fluorescence, 100 nL, primary screen (AID 1184).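 Further: parasites grown inside human red blood cells in medium with human serum.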 Conditions: P. falciparum 3D7 growth, 3 d, higher = more signal.
For assay [3], the target named is Homeobox protein Hox-A13 (Mus musculus) (UniProt Q62424). The assay is described as follows: disruptors of Hoxa13 oligonucleotide interaction – biochemical, fluorescence polarization, labeled oligonucleotide, primary screen (AID 1185). Conditions: Hoxa13:DNA binding, 15 min, higher = more signal, called active from +8 up or from −8 down.
Assay [4] is described as follows: blockers of DNA damage checkpoint Chk1 activation – imaging, HeLa, hydroxyurea, phospho-Chk1 antibody, percent positive cells, primary screen (AID 1186). Conditions: hydroxyurea-induced phospho-Chk1 immunofluorescence imaging, higher = more signal.
Assay [5] can be described thus: blockers of DNA damage checkpoint Chk1 activation – imaging, HeLa, hydroxyurea, phospho-Chk1 nuclear intensity, primary screen (AID 1187). As to conditions: hydroxyurea-induced phospho-Chk1 immunofluorescence imaging, higher = more signal.

Molecules are shown by their SMILES. Activity calls are given as the source filed them. Unless noted, how the calls were made is not given here.

Sequence of Homeobox protein Hox-A13 (Mus musculus) (Q62424 whole entry, looked up): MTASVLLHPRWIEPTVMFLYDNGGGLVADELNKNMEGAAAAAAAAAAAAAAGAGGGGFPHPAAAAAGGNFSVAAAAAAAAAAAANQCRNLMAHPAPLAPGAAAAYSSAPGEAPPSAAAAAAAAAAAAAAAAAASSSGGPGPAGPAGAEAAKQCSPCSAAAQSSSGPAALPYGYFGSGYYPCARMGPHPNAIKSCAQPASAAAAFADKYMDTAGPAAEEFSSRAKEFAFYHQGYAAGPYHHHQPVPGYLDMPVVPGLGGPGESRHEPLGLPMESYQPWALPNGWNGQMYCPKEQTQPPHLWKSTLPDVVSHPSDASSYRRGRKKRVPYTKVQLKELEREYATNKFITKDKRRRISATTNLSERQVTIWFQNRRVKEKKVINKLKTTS

Regarding `Cc1ccc(S[C@]2(C(=O)NC(C)C)CC(=O)N(Cc3cc(C(F)(F)F)cc(C(F)(F)F)c3)[C@@H]2c2ccc(CO)cc2I)cc1`, the results for the composite z-score (in assay [1]; in the assay with XIP peptide (Xip251-270)) were 0.351 (inactive) and 0.667, respectively. For the same compound, the z-score in assay [2] was 0.201; in assay [3] it was -2.81 (inactive); in assay [4] it was 0.392 (inactive); in assay [5] it was 0.52 (inactive).

Take `C=CC[C@@]1(C(=O)N2CCOCC2)N=C(c2ccc(OCCCO)cc2)O[C@@H]1c1ccccc1`: the composite z-score is 1.79 (inactive) in assay [1] and -0.526 in the assay with XIP peptide (Xip251-270). In addition, the z-score in assay [2] is -1.74; in assay [3] it was -5.67 (inactive); in assay [4], -0.648 (inactive); in assay [5], -0.241 (inactive).

On to `COc1cc2c(cc1OC)CN(C(=O)[C@H]1[C@@H]3C(=O)O[C@@H](c4ccccc4)[C@@H](c4ccccc4)N3[C@@H](c3ccc(O)cc3)[C@]13C(=O)Nc1ccc(C#CC4(O)CCCCCC4)cc13)CC2`, for which the composite z-score in assay [1] is 3.38 (inactive); in the assay with XIP peptide (Xip251-270) it was 0.838. The z-score was -1.51 in assay [2], -1.42 (inactive) in assay [3], -0.0159 (inactive) in assay [4] and 0.0808 (inactive) in assay [5].

Take `COC(=O)C1=CC(c2ccc(CO)cc2)=CC(c2cccs2)N(Cc2cccc(OC(F)(F)F)c2)C=C1C(=O)OC` (configuration not stated): the composite z-score in assay [1] was 2.19 (inactive); with XIP peptide (Xip251-270), 0.79. Also, the z-score in assay [2] was -1.91; in assay [3] it was -8.1 (active); in assay [4], 0.311 (inactive); in assay [5], 0.206 (inactive).

With `COC(=O)[C@@]1(Cc2ccccc2N=[N+]=[N-])N=C(c2ccc(OCCCO)cc2)O[C@H]1c1ccccc1CN=[N+]=[N-]`, the figures for the composite z-score (in assay [1]; in the assay on XIP peptide (Xip251-270)) were 0.367 (inactive) and 0.82, respectively. Also, the z-score in assay [2] is -2.29; in assay [3], 1.05 (inactive); in assay [4], -0.352 (inactive); in assay [5], -0.735 (inactive).

For `C[N+](C)(C)CCCC[C@@H]1NC(=O)[C@H]2C[C@@H](C(=O)NCc3ccc(F)cc3)[C@@H](c3cccc(OCCO)c3)N2C1=O`, the composite z-score in assay [1] is 1.61 (inactive); in the assay with XIP peptide (Xip251-270) it was 0.675. Besides, the z-score in assay [2] was 0.13; in assay [3], -1.22 (inactive); in assay [4], 0.06 (inactive); in assay [5], 0.274 (inactive).

For the compound `CC(C)CNC(=O)[C@@]1(C)c2ccccc2C(=O)N(Cc2ccc(OC(F)(F)F)cc2)[C@H]1c1ccc(CO)cc1`, the composite z-score in assay [1] was -0.332 (inactive); with XIP peptide (Xip251-270), -1.4. For the same compound, the z-score was -1.12 in assay [2], -2.24 (inactive) in assay [3], -0.273 (inactive) in assay [4] and -0.177 (inactive) in assay [5].

With `COCCOC(=O)N1C(=O)[C@@]2(c3cc(C#CCCO)ccc31)[C@H](C(=O)N1CCCCCCC1)[C@H]1C(=O)O[C@H](c3ccccc3)[C@H](c3ccccc3)N1[C@@H]2c1ccc(O)cc1`, the results for the composite z-score (in assay [1]; with XIP peptide (Xip251-270)) were 1.48 (inactive) and 0.63, respectively. Besides, the z-score in assay [2] is -0.303; in assay [3] it was -0.579 (inactive); in assay [4], -0.424 (inactive); in assay [5] it was -0.457 (inactive).

For the compound `NC(=O)[C@H]1[C@@H]2C(=O)O[C@@H](c3ccccc3)[C@@H](c3ccccc3)N2[C@@H](c2ccc(O)cc2)[C@]12C(=O)Nc1ccc(C#CCCO)cc12`, the composite z-score in assay [1] was -0.0876 (inactive); in the assay with XIP peptide (Xip251-270) it was -0.413. The z-score is -0.629 in assay [2], -5.7 (inactive) in assay [3], -0.0158 (inactive) in assay [4] and -0.651 (inactive) in assay [5].

In the case of `COCCOC(=O)N1C(=O)[C@@]2(c3cc(C#CCC(C(=O)OC)C(=O)OC)ccc31)[C@H](C(=O)N1CCN(c3ncccn3)CC1)[C@H]1C(=O)O[C@H](c3ccccc3)[C@H](c3ccccc3)N1[C@@H]2c1ccc(O)cc1`, the composite z-score in assay [1] was 1.36 (inactive); with XIP peptide (Xip251-270) it was 0.843. Besides, the z-score in assay [2] is -2.08; in assay [3] it was -0.323 (inactive); in assay [4], -0.447 (inactive); in assay [5], -0.685 (inactive).

Consider `[N-]=[N+]=NCc1ccccc1C[C@@]1(C(=O)O)N=C(c2ccc(OCCCO)cc2)O[C@@H]1c1ccccc1N=[N+]=[N-]`, for which the composite z-score in assay [1] is -0.321 (inactive); in the assay on XIP peptide (Xip251-270) it was 0.908. Moreover, the z-score in assay [2] was -2.15; in assay [3] it was -4.16 (inactive); in assay [4], -1.08 (inactive); in assay [5], -0.884 (inactive).

With `COc1ccc(C(O)C2C=CC3C(=O)N(C)C(=O)C3N2N2CCCCC2)cc1OCc1ccccc1` (configuration not stated), the composite z-score in assay [1] is -0.001 (inactive); in the assay with XIP peptide (Xip251-270), 0.582. Further, the z-score in assay [2] is -0.303; in assay [3], -4.76 (inactive); in assay [4], 0.245 (inactive); in assay [5], -0.0779 (inactive).

Turning to `C=C(C)[C@@H]1CC=C(C(O)C2C=CC3C(=O)NC(=O)C3N2Nc2ccccn2)CC1` (some centres not stated), the composite z-score is 0.745 (inactive) in assay [1] and 0.718 with XIP peptide (Xip251-270). The z-score in assay [2] is 0.982; in assay [3], -3.65 (inactive); in assay [4], 0.129 (inactive); in assay [5], -0.126 (inactive).

In the case of `C=CCC1=C[C@H]2[C@H]([C@@H]3C=C[C@]2(CC=C)C(=O)[C@]32CO2)[C@@]2(CO2)C1=O`, the composite z-score in assay [1] is 1.7 (inactive); in the assay with XIP peptide (Xip251-270), -0.489. In addition, the z-score in assay [2] was -0.0419; in assay [3], -1.29 (inactive); in assay [4], -0.556 (inactive); in assay [5] it was -0.606 (inactive).

Regarding `C=C[C@H](OC)[C@@H](OC(=O)Nc1ccc(SC)cc1)c1ccc(OC)c(O)c1`, the composite z-score in assay [1] was 0.241 (inactive); in the assay on XIP peptide (Xip251-270) it was 0.0001. For the same compound, the z-score in assay [2] is -0.549; in assay [3], -2.82 (inactive); in assay [4] it was -0.439 (inactive); in assay [5], 0.136 (inactive).

As to `COc1ccc(NN2C(C(O)c3cc(OC)c(OC)c(OC)c3)C=CC3C(=O)N(C4CCCCC4)C(=O)C32)cc1` (configuration not stated), the composite z-score in assay [1] was -0.0682 (inactive); in the assay with XIP peptide (Xip251-270), 0.758. The z-score in assay [2] was -1.11; in assay [3] it was -4.58 (inactive); in assay [4] it was 0.071 (inactive); in assay [5] it was -0.378 (inactive).

Turning to `COc1ccc([Si](C)(C)[C@@H]2[C@@H](CC(=O)N(CCO)Cc3ccccc3)O[C@]3(C(=O)N(Cc4cccc(N5CCC5=O)c4)c4ccccc43)[C@H]2C)cc1`, the values for the composite z-score (in assay [1]; with XIP peptide (Xip251-270)) were 1.09 (inactive) and 0.756, respectively. For the same compound, the z-score in assay [2] is -2.5; in assay [3], -1.54 (inactive); in assay [4], -0.0556 (inactive); in assay [5], -0.0513 (inactive).
